GLA spleen mod: qHTS Assay for Inhibitors and Activators of Human alpha-Galactosidase From Spleen Homogenate. actives 0.008% (n = 240,000). AID 2107, 2009. human spleen homogenate, 4MU-alpha-Gal fluorescence, 40 min. Alpha-galactosidase A (Homo sapiens), P06280. Potency, µM (series often up to 80 µM), inactives show at the highest dose activity change, negative = inhibition, hits mostly inhibitors;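 also: potency is read from the fitted curve at half-maximal effect; 0% = enzyme with vehicle and -100% = no enzyme basal signal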
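qHTS titration in buffer at pH 5.0. Alpha-galactosidase activity in spleen homogenate was measured via 4-methylumbelliferone release from 1 mM fluorogenic substrate after 40 min at 37C and a pH 10 stop. AC50 came from Hill fits of control-normalized data.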
aGlu spleen mod: qHTS Assay for Inhibitors and Activators of Human alpha-Glucosidase From Spleen Homogenate; Lysosomal alpha-glucosidase (Homo sapiens), P10253; human spleen homogenate, 4-MU-alpha-glucoside fluorescence; Potency, µM (series often up to 79.9 µM), for inactives: top-dose activity change, negative = inhibition, usual class: inhibitors; actives 0.006% (n = 240,000);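 also: potency is read from the fitted curve at half-maximal effect; 0% = enzyme with vehicle and -100% = no enzyme basal signal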
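Human spleen homogenate (1 ug) incubated with compounds and 1 mM 4-methylumbelliferyl-alpha-D-glucopyranoside in pH 5.0 citrate/phosphate buffer, 37 C, 40 min. Stopped at pH 10; 4-MU fluorescence (Ex 365/Em 440 nm); AC50 by Hill fit.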
GLA inh pH 4.5: qHTS Assay for Inhibitors of Human alpha-Galactosidase at pH 4.5 | purified enzyme, 4-MU-alpha-Gal fluorescence, pH 4.5 | activity change, negative = inhibition, % at 105 µM | 230,000 tested, under 10 active;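 also: 0% = full activity with enzyme and -100% = basal without enzyme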
Target sequence (P06280 whole entry, looked up): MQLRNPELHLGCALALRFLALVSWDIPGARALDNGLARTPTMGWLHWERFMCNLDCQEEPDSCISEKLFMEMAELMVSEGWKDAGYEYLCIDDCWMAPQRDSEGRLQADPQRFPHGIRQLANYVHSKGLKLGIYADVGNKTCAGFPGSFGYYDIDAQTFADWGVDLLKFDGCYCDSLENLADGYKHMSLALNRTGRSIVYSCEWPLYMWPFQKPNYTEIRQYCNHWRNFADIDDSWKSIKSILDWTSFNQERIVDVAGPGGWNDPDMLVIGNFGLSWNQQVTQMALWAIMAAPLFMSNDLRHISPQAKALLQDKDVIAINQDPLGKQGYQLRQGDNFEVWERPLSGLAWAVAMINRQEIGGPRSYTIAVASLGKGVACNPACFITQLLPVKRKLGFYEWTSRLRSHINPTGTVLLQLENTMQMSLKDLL
GAA inhib: qHTS Assay for Inhibitors of Human alpha-Glucosidase as a Potential Chaperone Treatment of Pompe Disease; actives 0.005% (n = 200,000); Potency, µM (titrated, usually from 76.9 µM), for the others: top-dose activity change, negative = inhibition, usual class: inhibitors; purified human GAA, 4-MU-alpha-glucoside fluorescence; Lysosomal alpha-glucosidase (Homo sapiens), P10253;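 also: potency is read from the fitted curve at half-maximal effect; plate controls were uninhibited enzyme wells for no effect and no-enzyme background for full effect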
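Activity normalized between no-enzyme (basal) and enzyme-only wells. Conditions: 4 nM human enzyme, 400 uM fluorogenic substrate, citrate/phosphate pH 5.0 with Tween-20, 20 min room temperature, compounds up to 77 uM.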
GAA glycogen: qHTS Assay for Inhibitors and Activators of Human alpha-Glucosidase Cleavage of Glycogen | Lysosomal alpha-glucosidase (Homo sapiens), P10253 | recombinant GAA, glycogen substrate, Amplex Red glucose oxidase fluorescence | Potency, µM (titrated, usually from 76.4 µM), for the others: top-dose activity change, negative = inhibition, hits mostly inhibitors | actives 0.38% (n = 300,000) | AID 2100, 2009;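 also: potency is read from the fitted curve at half-maximal effect; 0% = full enzyme reaction and -100% = no-enzyme basal signal; the screen sought inhibitors and activators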
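Recombinant human alpha-glucosidase (4 nM final) hydrolysed bovine liver glycogen (30 ug) for 40 min at 37 C in pH 5.0 citrate/phosphate with 0.01% Tween-20. Released glucose detected by glucose oxidase/Amplex Red, Ex 573/Em 610 nm. Compounds up to 77 uM; AC50 from Hill fits.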
N370S GC mod: qHTS Assay for Inhibitors and Activators of N370S glucocerebrosidase as a Potential Chaperone Treatment of Gaucher Disease; Lysosomal acid glucosylceramidase (Homo sapiens), P04062; N370S GC spleen homogenate, 4MU-glucoside fluorescence; Potency, µM (doses to about 59.4 µM), inactives show top-dose activity change, negative = inhibition, actives largely listed as inhibitors; actives 0.092% (n = 330,000); AID 2101, 2009;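 also: potency is read from the fitted curve at half-maximal effect; 0% = full enzyme activity and -100% = no enzyme basal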
Active calls of the source: *; ? = inconclusive; . = not tested or not shown; [ ] = dose if it differs, or a comment. An excerpt weighted towards active compounds, which were near 0.41% of everything screened. Calls follow the shape of the dose curve; as a rule, active = well fitted curve in the direction sought with a large enough effect; inconclusive = small, poorly fitted or top-dose-only effect, or another doubt; inactive = no such curve, though single readings can be large; an effect the other way counts as inactive or inconclusive.

SMILES	GLA spleen mod	aGlu spleen mod	GLA inh pH 4.5	GAA inhib	GAA glycogen	N370S GC mod
Oc1ccc(/C=N/Nc2ccc(Cl)nn2)cc1O	.	.	.	.	6.26µM*	-7.0%
COc1ccc(-c2cc(-c3cc(OC)ccc3O)[nH]n2)cc1	4.0%	3.1%	0.7	-0.3%	19.8µM*	-3.6%
Cc1cccc(N2CCN(c3nc4nonc4nc3N3CCSCC3)CC2)n1	4.3%	4.8%	-3.1	11.2%	10µM*	-26.6%
Cc1ccc(Sc2ccccc2CN(C)C)c(N)c1	9.5%	6.7%	.	.	.	-11.4%
CCS(=O)(=O)Nc1c(C(=O)OC)[nH]c2ccccc12	6.7%	-1.0%	6.0	-3.4%	4.47µM*	-3.6%
CCOc1ccc(OCC)c(S(=O)(=O)NNC(=O)c2c(C)nc3ccccn23)c1	-0.2%	-8.2%	-7.8	-2.7%	7.7%	-0.6%
CCOC(=O)c1cc(-c2ccc(N)cc2)sc1N	4.3%	2.1%	-6.5	?	14µM*	-21.5%
C/C=C(/C)C(=O)OC1C(OC(C)=O)[C@@]2(CO)C(O)C[C@@]3(C)C(=CCC4[C@@]5(C)CCC(OC6OC(C(=O)O)[C@@H](O[C@@H]7OC(CO)C(O)C(O)C7O)C(O)[C@H]6O[C@@H]6OC(CO)C(O)C(O)C6O)[C@](C)(CO)C5CC[C@@]43C)C2CC1(C)C (stereo partly drawn)	?	-1.9%	3.2	.	.	15.8µM*
O=C(COc1ccc2ccccc2c1)N1CCN(c2ccccc2O)CC1	1.7%	-2.6%	6.5	-8.8%	14.1µM*	-22.7%
COc1cc(CNc2ccc(N3CCN(C(C)=O)CC3)cc2)ccc1OCc1ccc(F)cc1	4.9%	1.4%	4.5	1.5%	25.1µM*	-17.1%
CC[C@H](C)[C@H](NC(=O)[C@@H](NC(=O)CNC(=O)[C@@H](N)CC(C)C)[C@@H](C)O)C(=O)N1CCC[C@H]1C(=O)NCC(=O)O	-12.6%	8.3%	.	.	.	0.3%
NC(=O)N/N=C/c1coc2ccc(O)cc2c1=O	-2.2%	3.1%	-25.7	-25.7%	15.8µM*	-3.5%
COCCCNC(=S)N/N=C/c1ccc(O)cc1	12.2%	11.1%	-1.4	-0.6%	31.6µM*	-17.9%
O=C(/C=C/Nc1ccccc1O)c1ccco1	-4.7%	-0.7%	-8.9	.	15.7µM*	-7.0%
COc1cccc(C(=O)NCC2OCCc3ccccc32)c1 (stereo not drawn)	.	.	.	.	15.4%[76.3 µM]	.
CC(C=O)Cc1ccc(C(C)(C)C)cc1 (stereo not drawn)	4.4%	-3.7%	.	.	.	1.6%
COc1ccc(OC)c(Nc2nc(=O)c3cccnc3s2)c1	0.9%	1.5%	8.8	?	28.2µM*	4.0%
Nc1ccc(Nc2ccccc2)c(S(=O)(=O)O)c1	-15.7%	-15.4%	4.8	-2.8%	14.1µM*	5.0%
COc1cccc(O)c1O	-17.1%	2.3%	0.9	.	.	6.8%
FC(F)(F)c1cccc(NC(=S)NCc2ccccn2)c1	0.0%	3.8%	-0.5	4.4%	-2.8%	6.5%
COC(=O)C1CSc2[nH]c(=O)sc2C1c1ccc(OC)c(OC)c1 (stereo not drawn)	2.2%	-5.6%	5.5	10.0%	17.8µM*	-5.1%
COc1cccc(-c2nn(C)c3sc(C(=O)NCCc4cccc(C)c4)cc23)c1	.	.	.	.	-17.9%[76.3 µM]	.
Oc1ccc(N2CCN(C(c3cccnc3)c3nnnn3Cc3ccccc3)CC2)cc1 (stereo not drawn)	6.0%	2.6%	-5.3	0.7%	15.7µM*	?
CCOc1ccc(-c2cnc(NCc3ccc(C(F)(F)F)cc3)n2C)cc1	.	.	.	.	31.6µM*	.
O=C(Nc1ccccn1)C(=O)Nc1ccccn1	8.3%	4.1%	-5.2	2.1%	6.9%	1.3%
SMILES	GLA spleen mod	aGlu spleen mod	GLA inh pH 4.5	GAA inhib	GAA glycogen	N370S GC mod
C=CC(C)(C)c1[nH]c2ccccc2c1C1=C(O)C(=O)C(c2c[nH]c3c(CC=C(C)C)cccc23)=C(O)C1=O	-1.4%	1.8%	0.5	.	.	-7.5%
O=C(NCc1ccccn1)C(=O)NN=C1CCCCCCC1	2.4%	1.6%	-5.5[21.1 µM]	-7.7%	31.6µM*	9.4%
COc1ccc(-c2nnc3n2N=C(c2ccc(OC)cc2OC)CS3)cc1	-4.0%	1.8%	.	.	.	13.1%
COCCCNC(=S)N/N=C/c1ccc(OC)cc1	-10.3%	7.0%	-3.9	5.1%	-25.6%	5.0%
Nc1cc(Br)c(N)c(Br)c1	-6.5%	-3.5%	6.1	3.8%	31.6µM*	-8.8%
CC(C)C[C@H](NC(=O)CN(C)C(=O)[C@H](Cc1ccccc1)NC(=O)[C@H](Cc1ccccc1)NC(=O)[C@H](CCC(N)=O)NC(=O)[C@H](CCC(N)=O)NC(=O)[C@@H]1CCCN1C(=O)[C@H](CCCCN)NC(=O)[C@@H]1CCCN1C(=O)[C@@H](N)CCCN=C(N)N)C(=O)N[C@@H](CCS(C)(=O)=O)C(N)=O	13.2%	3.8%	.	.	.	1.5%
O=C(O)c1ccc(CN2C(=O)CSC2=S)cc1	-13.0%	-6.9%	7.9	-4.1%	17.8µM*	2.0%
NC12CCc3c(no[n+]3[O-])C1(O)CC(c1ccccc1)=[N+]2[O-] (stereo not drawn)	-6.1%	-7.6%	-1.7	-4.9%	-2.2%	18.6%
CC(=O)Nc1ccc(S(=O)(=O)Nc2ccc([N+](=O)[O-])cc2)cc1	13.3%	12.0%	-6.6	.	.	15.8µM*
COc1ccc(OC2C=CC(c3ccccc3)OC2CO)c(C(C)=O)c1 (stereo not drawn)	10.3%[17.5 µM]	4.5%[17.4 µM]	.	.	.	0.1%[12.8 µM]
CCN(C(=O)CN1CCC(C)CC1)c1c(N)n(Cc2ccccc2)c(=O)[nH]c1=O	.	.	.	.	.	-0.1%
O=C(NNC(=O)c1cccnc1)NC1CCCCC1	0.6%	-0.6%	-2.4	1.6%	-3.0%	-7.1%
O=S(=O)(Nc1cccc2cccnc12)c1ccc(Br)cc1	2.9%	-3.6%	.	.	.	5.9%
O=C1c2ccccc2C(=O)N1OCc1cccc(Cl)c1	4.1%	-4.0%	12.5	-6.2%	5.7%	3.0%
CCOC(=O)N1CCN(/[N+]([O-])=N/Oc2ccc([N+](=O)[O-])cc2[N+](=O)[O-])C(C)C1 (stereo not drawn)	5.2%	-6.9%	.	.	.	-13.6%
